# Measurements: PMC8384837, “Expanding the binding specificity for RNA recognition by a PUF domain”
# Assays:
# Assay in all cases: yeast three-hybrid, YBZ-1, SC-Leu-His + 0.5 mM 3-AT, 4 days
# Settings in all cases: tags: N-Gal4 AD-HA kept; label: inside an RPR1-promoter hybrid RNA with tandem MS2 sites; ssRNA
# PUM1 PUF domain R3-YRW = PUM1 PUF domain R3-YRW (Homo sapiens, UniProt Q14671 828-1176, C935Y;Q939W)
# How it was run: (§1)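 Pumilio-1 PUF domain libraries, randomized (NNK) at the three base-contacting residues of each repeat, were co-expressed with matching RNA elements from a centromeric plasmid in strain YBZ-1 (LexA–MS2 coat fusion, HIS3 reporter). Transformants were plated on SC-Leu (input) and SC-Leu-His + 0.5 mM 3-AT (selection) for four days, and repeat regions were PCR-amplified and Illumina-sequenced. The interaction score is the log2 change in variant frequency from input to selection, with pseudocount 1 where absent.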
# PUM1 PUF domain R6-WHR = target: T1, PUM1 PUF domain R6-WHR (Homo sapiens, UniProt Q14671 828-1176, N1043W;Y1044H;Q1047R)
# T1 sequence: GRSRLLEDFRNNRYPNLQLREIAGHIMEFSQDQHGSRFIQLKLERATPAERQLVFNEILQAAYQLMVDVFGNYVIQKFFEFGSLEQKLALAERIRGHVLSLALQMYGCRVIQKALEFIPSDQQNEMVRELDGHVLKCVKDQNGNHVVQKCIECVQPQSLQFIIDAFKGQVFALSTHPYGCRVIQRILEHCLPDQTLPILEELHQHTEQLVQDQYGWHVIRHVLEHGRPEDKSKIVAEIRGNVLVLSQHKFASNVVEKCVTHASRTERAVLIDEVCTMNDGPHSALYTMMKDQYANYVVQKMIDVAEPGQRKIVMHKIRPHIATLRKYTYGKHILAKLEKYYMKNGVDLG
# How it was run: as §1
# PUM1 PUF domain R5-SVV = PUM1 PUF domain R5-SVV (Homo sapiens, UniProt Q14671 828-1176, C1007S;R1008V;Q1011V)
# How it was run: as §1
# PUM1 PUF domain R3-CRI = PUM1 PUF domain R3-CRI (Homo sapiens, UniProt Q14671 828-1176, Q939I)
# How it was run: as §1
# PUM1 PUF domain R3-TRT = PUM1 PUF domain R3-TRT (Homo sapiens, UniProt Q14671 828-1176, C935T;Q939T)
# How it was run: as §1
# PUM1 PUF domain R4-DWT = PUM1 PUF domain R4-DWT (Homo sapiens, UniProt Q14671 828-1176, N971D;H972W;Q975T)
# How it was run: as §1
# PUM1 PUF domain R3-LFE = PUM1 PUF domain R3-LFE (Homo sapiens, UniProt Q14671 828-1176, C935L;R936F;Q939E)
# How it was run: as §1
# PUM1 PUF domain R3-API = PUM1 PUF domain R3-API (Homo sapiens, UniProt Q14671 828-1176, C935A;R936P;Q939I)
# How it was run: as §1
# PUM1 PUF domain R2-SIP = PUM1 PUF domain R2-SIP (Homo sapiens, UniProt Q14671 828-1176, N899S;Y900I;Q903P)
# How it was run: as §1
# PUM1 PUF domain R2-RRA = PUM1 PUF domain R2-RRA (Homo sapiens, UniProt Q14671 828-1176, N899R;Y900R;Q903A)
# How it was run: as §1
# PUM1 PUF domain R1-RKL = PUM1 PUF domain R1-RKL (Homo sapiens, UniProt Q14671 828-1176, S863R;R864K;Q867L)
# How it was run: as §1
# PUM1 PUF domain R1-KWS = PUM1 PUF domain R1-KWS (Homo sapiens, UniProt Q14671 828-1176, S863K;R864W;Q867S)
# How it was run: as §1
# PUM1 PUF domain R1-KTQ = PUM1 PUF domain R1-KTQ (Homo sapiens, UniProt Q14671 828-1176, S863K;R864T)
# How it was run: as §1
# PUM1 PUF domain R5-DFS = PUM1 PUF domain R5-DFS (Homo sapiens, UniProt Q14671 828-1176, C1007D;R1008F;Q1011S)
# How it was run: as §1
# PUM1 PUF domain R3-RQS = PUM1 PUF domain R3-RQS (Homo sapiens, UniProt Q14671 828-1176, C935R;R936Q;Q939S)
# How it was run: as §1
sequence,measurement,setting,value
GGCUAGAACUAGUGGAUCCCCCGGCGCCCGGCGGCUCGAGCCCGGGUAAGUGUAAGUAGUCUGCAUGCCGCCGGGCGCCAUGCCUGCAGGUCGACUCUAGAAAACAUG,binding signal,PUM1 PUF domain R3-YRW,4.4 log2 enrichment (interaction score)
GGCUAGAACUAGUGGAUCCCCCGGCGCCCGGCGGCUCGAGCCCGGGUAAGUGUAAAUAGUCUGCAUGCCGCCGGGCGCCAUGCCUGCAGGUCGACUCUAGAAAACAUG,binding signal,PUM1 PUF domain R6-WHR,3.96 log2 enrichment (interaction score)
same,binding signal,PUM1 PUF domain R5-SVV,0.43 log2 enrichment (interaction score)
same,binding signal,PUM1 PUF domain R3-CRI,3.93 log2 enrichment (interaction score)
same,binding signal,PUM1 PUF domain R3-TRT,4.01 log2 enrichment (interaction score)
same,binding signal,PUM1 PUF domain R4-DWT,6.18 log2 enrichment (interaction score)
same,binding signal,PUM1 PUF domain R3-LFE,3.02 log2 enrichment (interaction score)
same,binding signal,PUM1 PUF domain R3-API,3.13 log2 enrichment (interaction score)
GGCUAGAACUAGUGGAUCCCCCGGCGCCCGGCGGCUCGAGCCCGGGUAAGUGUAAAGAGUCUGCAUGCCGCCGGGCGCCAUGCCUGCAGGUCGACUCUAGAAAACAUG,binding signal,PUM1 PUF domain R2-SIP,3.71 log2 enrichment (interaction score)
same,binding signal,PUM1 PUF domain R2-RRA,2.69 log2 enrichment (interaction score)
GGCUAGAACUAGUGGAUCCCCCGGCGCCCGGCGGCUCGAGCCCGGGUAAGUGUGAAUAGUCUGCAUGCCGCCGGGCGCCAUGCCUGCAGGUCGACUCUAGAAAACAUG,binding signal,PUM1 PUF domain R5-SVV,3.44 log2 enrichment (interaction score)
GGCUAGAACUAGUGGAUCCCCCGGCGCCCGGCGGCUCGAGCCCGGGUAAGUGUAAAUUGUCUGCAUGCCGCCGGGCGCCAUGCCUGCAGGUCGACUCUAGAAAACAUG,binding signal,PUM1 PUF domain R1-RKL,2.52 log2 enrichment (interaction score)
same,binding signal,PUM1 PUF domain R1-KWS,3.62 log2 enrichment (interaction score)
same,binding signal,PUM1 PUF domain R1-KTQ,5.82 log2 enrichment (interaction score)
GGCUAGAACUAGUGGAUCCCCCGGCGCCCGGCGGCUCGAGCCCGGGUAAGUGUUAAUAGUCUGCAUGCCGCCGGGCGCCAUGCCUGCAGGUCGACUCUAGAAAACAUG,binding signal,PUM1 PUF domain R5-DFS,5.63 log2 enrichment (interaction score)
GGCUAGAACUAGUGGAUCCCCCGGCGCCCGGCGGCUCGAGCCCGGGUAAGUGUAAUUAGUCUGCAUGCCGCCGGGCGCCAUGCCUGCAGGUCGACUCUAGAAAACAUG,binding signal,PUM1 PUF domain R3-TRT,1.8 log2 enrichment (interaction score)
same,binding signal,PUM1 PUF domain R3-LFE,1.57 log2 enrichment (interaction score)
same,binding signal,PUM1 PUF domain R3-RQS,4.09 log2 enrichment (interaction score)
